The results in this text go back to PubChem BioAssay (Tox21).

A short description of experiment [1]: qHTS assay to identify small molecule agonists of the hypoxia (HIF-1) signaling pathway (AID 1224846; active means well fitted activation curve with a large enough effect in the signal ratio in the repeat runs, not every such curve was filed as active; the % refers to the signal ratio). Summed up:
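HRE-bla ME-180 cells (beta-lactamase reporter under hypoxia response element) were plated at 2,000 cells/well in medium with 0.5% dialyzed FBS, rested 5 hrs, then given compounds in DMSO for 17 hrs at 37C, 5% CO2. Reporter induction was read with CCF4-AM FRET substrate.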
(In general: In qHTS, concentration-response curves come from the screen itself.)

Experiment [2] is described as follows: qHTS assay to identify small molecule agonists of H2AX - cell viability counter screen (AID 1224847; calls by dose curve; further: nearly all actives have a fitted effect of over 30% in size; further: potency means the concentration at half of the fitted maximal effect;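 on activity change, negative = cytotoxicity: wild-type CHO-K1 cells; top concentration of the series differs between compounds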). Summed up: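 Counter-screen for viability: CellTiter-Glo ATP luminescence read after 3 h compound treatment (15-point titration, 0.76% DMSO final) of CHO-K1 cells at 37C, with 30 min room-temperature reagent incubation.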
Experiment [3] is described as follows: qHTS RealTime-Glo MT Cell Viability Assay in HepG2 cells - 24 hour (AID 1224867). Further: nearly all actives have a fitted effect of over 50% in size. Further: potency means the concentration at half of the fitted maximal effect. Summed up:
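Cells + NanoLuc/prosubstrate dispensed (600 cells/well) → 5 h at 37 C/5% CO2 → compounds in DMSO transferred → 40 h incubation at 37 C, luminescence read at 0, 8, 16, 24, 32, 40 h.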

Experiment [4] is described as follows: qHTS RealTime-Glo MT Cell Viability Assay in HEK293 cells - 32 hour (AID 1224868). Further: nearly all actives have a fitted effect of over 50% in size. Further: potency means the concentration at half of the fitted maximal effect. On activity change, negative = cytotoxic: top concentration of the series differs between compounds. The method in brief: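 Tox21 10K qHTS, HEK293, 600 cells/well, RealTime-Glo reagent co-dispensed with cells; 5 h preincubation, compound by pintool, 37 C, luminescence at 0–40 h.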
Experiment [5] can be described thus: A CellTox Green Cytotoxicity Assay to monitor cytotoxicity in HEK293 cells - 0 hour (AID 1224869). Further: nearly all actives have a fitted effect of over 50% in size. The method in brief: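 HEK293 cells premixed with CellTox Green dye were seeded at 600 cells/well and left 5 h at 37 C/5% CO2 before pin transfer of 23 nL compound in DMSO. Fluorescence from dye bound to dead-cell DNA was read during 40 h treatment.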
Experiment [6] is described as follows: qHTS RealTime-Glo MT Cell Viability Assay in HepG2 cells - 40 hour (AID 1224870). Further: nearly all actives have a fitted effect of over 50% in size. Further: potency means the concentration at half of the fitted maximal effect. The method in brief: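 Real-time viability: cells seeded at 600 per well together with NanoLuc and cell-permeant prosubstrate, compounds added after 5 h incubation. Luminescence tracked at 0, 8, 16, 24, 32 and 40 h of exposure.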
The nature of experiment [7]: qHTS assay to identify small molecule agonists of H2AX (AID 1224845; active means well fitted activation curve with a large enough effect in the signal ratio in the repeat runs, not every such curve was filed as active; the % refers to the signal ratio). The method in brief:
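Phospho-H2AX Ser139 measured by HTRF (ex 320 nm; em 665 and 620 nm) after 24 hr antibody incubation. Compounds, 15 concentrations, 0.76% DMSO, were applied to CHO-K1 cells for 3hr at 37C before lysis.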

The nature of experiment [8]: qHTS assay to identify small molecule agonists of the estrogen related receptor (ERR) signaling pathway from Tox21 library (AID 1224849; calls by dose curve; further: nearly all actives have a fitted effect of over 15% in size). The following applies: ERR reporter cell line, ONE-Glo luciferase, 18 h. Summed up: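 ERR reporter cell line (NTP) seeded, rested 6 h at 37 C/5% CO2, then pinned with Tox21 compounds in DMSO. After 18 h at 37 C, ONE-Glo luciferase luminescence was read following 30 min at room temperature.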

The nature of experiment [9]: qHTS assay to identify small molecule antagonists of the estrogen related receptor (ERR) signaling pathway from Tox21 library (AID 1224848). Further: nearly all actives have a fitted effect of over 50% in size. Further: potency means the concentration at half of the fitted maximal effect. The method in brief:
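Antagonist-mode screen of the Tox21 10K library in an NTP-provided ERR reporter cell line; 18 h compound exposure at 37 C, luminescence measured with ONE-Glo.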

Experiment [10] can be described thus: qHTS assay to identify small molecule agonists of the hypoxia (HIF-1) signaling pathway - cell viability counter screen (AID 1224844; calls by dose curve; further: nearly all actives have a fitted effect of over 50% in size). Summed up: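 HRE-bla ME-180 cells in medium with 0.5% dialyzed FBS were preincubated 5 hrs at 37C, exposed to compounds for 17 hrs, then viability was read as CellTiter-Glo luminescence after 30 min at room temperature, in the reporter wells.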

Where “and” joins values, the source holds several entries; their conditions need not be identical. Equal entries are not always repeated. Unmarked numbers belong to inactive results. Records with an inconclusive call do not appear. Calls of active or inactive are those of the source. Unless noted, the call rests on the fitted dose curve; in most records, active means well fitted curve in the direction sought with a large enough effect in the repeat runs; inconclusive means weak or mixed curves; inactive means no such curve, though single readings can be large; an effect the other way counts as inactive or inconclusive.
On the % scale 0 is the no-effect control and ±100 the full control effect.

For the molecule `C=CCCC(=O)/C=C/C1C(C)=CCCC1(C)C` (configuration not stated), the Potency entry in experiment [1], in [3], in experiment [4], in [5] and in [6] was “inactive” in each case. For the same molecule, the Potency in experiment [2] is 89.8 µM (active).

Regarding `CCC(C)(CCC(C)C)C(=O)[O][Sn]([CH3])([CH3])[O]C(=O)C(C)(CC)CCC(C)C` (configuration not stated), the Potency result in [7], in experiment [2], in experiment [3], in [5] and in experiment [6] was “inactive” each time. In addition, the activity change, positive = activation in experiment [8] (at 92.4 µM (top of the series)) is -20.9%.

Regarding `O=c1c(O)c(-c2ccc(O)cc2O)oc2cc(O)cc(O)c12`, the Potency result in [3], in experiment [4], in experiment [5] and in [6] was “inactive” throughout.

For the molecule `O=c1[nH]c2ccccc2n1CCCN1CCN(C(c2ccccc2)c2ccccc2)CC1`, the Potency was 23.9 µM (active) in experiment [3], 12 µM (active) in experiment [4] and 23.9 µM (active) in experiment [6]. Also, the Potency result in experiment [5] was “inactive”.

For the molecule `COC1=C(OC)C(=O)C(CCCCCCCCCCO)=C(C)C1=O`, the Potency in [9] was 18.8 µM (active); in experiment [4], 5.35 µM (active). For the same molecule, in [8] (at 42.5 µM (top of the series)), the activity change, positive = activation is -46.7%. Moreover, the Potency entry in experiment [3], in experiment [5] and in experiment [6] was “inactive” in each case.

For `COC(=O)Nc1nc2ccc(C(=O)c3ccccc3)cc2[nH]1`, the Potency result in experiment [1], in experiment [2], in [3], in experiment [5] and in experiment [6] was “inactive” throughout.

Consider `CCC(C)n1ncn(-c2ccc(N3CCN(c4ccc(OC[C@H]5CO[C@](Cn6cncn6)(c6ccc(Cl)cc6Cl)O5)cc4)CC3)cc2)c1=O` (some centres not stated), for which the Potency result in [7], in [2] and in experiment [5] was “inactive” throughout.

On to `CN(C)[C@@H](CCOc1cccc2ccccc12)c1ccccc1`, for which the Potency result in experiment [1] and in experiment [5] was “inactive” each time. Also, the activity change, positive = activation in experiment [8] (at 42.5 µM (top of the series)) was -27.2%.

With `CN1CCCCC1CCN1c2ccccc2Sc2ccc(S(C)=O)cc21` (configuration not stated), the Potency result in [7], in experiment [3] and in [6] was “inactive” in each case.

As for `Oc1ccccc1O`, the Potency entry in experiment [2], in experiment [3], in experiment [5] and in experiment [6] was “inactive” each time. In [4], the Potency was 39.4 µM (active) and 21.9 µM (active).

Turning to `CCCCCCCCCCCCOCCOCCOCCOCCOCCOCCOCCOCCOCCO`, the Potency result in experiment [7], in experiment [5] and in experiment [6] was “inactive” in each case. Also, the results for the Potency in experiment [2], in experiment [9] and in experiment [4] were 55.2 µM (active), 2.98 µM (active) and 5.35 µM (active), respectively. In addition, in experiment [8] (at 42.5 µM (top of the series)), the activity change, positive = activation was -54.8%.

On to `CNc1ccc([N+](=O)[O-])cc1`, for which the Potency entry in [7], in experiment [1], in experiment [2], in experiment [9], in experiment [3] and in experiment [5] was “inactive” throughout. The Potency entry in experiment [6] is “inactive”. For the same molecule, the activity change, positive = activation in experiment [8] (at 92.4 µM (top of the series)) was 0.163%.

Consider `O=c1[nH]c(=O)n([C@H]2C[C@H](O)[C@@H](CO)O2)cc1F`, for which the Potency entry in experiment [10], in [3], in [5] and in experiment [6] was “inactive” each time.

As for `CCCc1ccc(OCC(=O)N2CCN(C(=O)COc3ccc(CCC)cc3OC)CC2)c(OC)c1`, the Potency entry in experiment [7], in experiment [2] and in [5] was “inactive” in each case. Besides, in [8] (at 42.5 µM (top of the series)), the activity change, positive = activation is -21.5%. Also, in [4], the Potency was 8.49 µM (active).

Take `Cc1cc(C(C)(C)C)c(O)c(C)c1Cn1c(=O)n(Cc2c(C)cc(C(C)(C)C)c(O)c2C)c(=O)n(Cc2c(C)cc(C(C)(C)C)c(O)c2C)c1=O`: the Potency entry in experiment [7], in [2] and in [5] was “inactive” each time. Further, the activity change, positive = activation in experiment [8] (at 92.4 µM (top of the series)) was -29.1%. The Potency in experiment [4] was 21.9 µM (active).

Consider `Clc1ccnc(Cl)n1`, for which the Potency result in experiment [7], in [2], in [9], in [3], in [5] and in experiment [6] was “inactive” each time. For the same molecule, the activity change, positive = activation in [8] (at 92.4 µM (top of the series)) is -1.53%.

For the molecule `CN1CCN(Cc2cc(-c3ccc4[nH]c(=O)oc4c3)co2)[C@@H](c2ccc(F)cc2)C1`, the Potency entry in [7], in experiment [1] and in [5] was “inactive” throughout. In experiment [4], the Potency is 21.1 µM (active).

`CCCCCC/C=C\CCCCCCCC(=O)O`: the Potency entry in experiment [7], in [2], in experiment [3], in experiment [4], in experiment [5] and in experiment [6] was “inactive” in each case.

Consider `COc1cc2nc(N3CCN(C(=O)c4ccco4)CC3)nc(N)c2cc1OC`, for which the activity change, negative = cytotoxicity in experiment [2] was -2.17% [at 31.6 µM]; in [3] it was -23% [at 15.8 µM]. Further, in experiment [4], the activity change, negative = cytotoxic was -17.7% [at 15.8 µM]. In addition, the cytotoxicity in experiment [5] is 2.18% [at 15.8 µM].

For the molecule `C/C=C/C=C/COC(=O)C(C)C`, the Potency entry in experiment [1] and in [5] was “inactive” each time.

Regarding `CC(C)(C)c1csc(-c2cc3cc(OCc4ccccc4CC(=O)O)ccc3o2)n1`, the values for the Potency in [2] and in [4] were 113 µM (active) and 38.9 µM (active), respectively. For the same molecule, the Potency result in experiment [3], in [5] and in experiment [6] was “inactive” each time.
